Test results published in the supplement of paper PMC6555819.

Columns and labels:
Test in all cases: PBM binding z-score (relative to random genomic background probes); higher = stronger binding; sequences stand for … in GC…GCGATTGACAGCGTAGAATGAAGG
[1] = system: FXR:RXRa (NR concentration 270 nM, RXRa partner concentration 90 nM)
Outline: (§1)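 Each nuclear receptor dimer, without ligand, was incubated for 1 h on custom Agilent 4×180K protein-binding microarrays. Binding was detected with antibodies against each partner (one per run), and scanned fluorescence was regression-normalized. The binding z-scores are referenced to random human genomic background probes.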

[2] = system: LXRa:RXRa (NR concentration 270 nM, RXRa partner concentration 90 nM)
Outline: as §1

[3] = system: LXRa homodimer (NR concentration 270 nM)
Outline: as §1

[4] = system: LXRb:RXRa (NR concentration 270 nM, RXRa partner concentration 90 nM)
Outline: as §1

[5] = system: LXRb homodimer (NR concentration 270 nM)
Outline: as §1

[6] = system: PPARa:RXRa (NR concentration 270 nM, RXRa partner concentration 90 nM)
Outline: as §1

[7] = system: PPARg:RXRa (NR concentration 180 nM, RXRa partner concentration 90 nM)
Outline: as §1

[8] = system: PPARg:RXRa 270nM:90nM, anti-RXR (NR concentration 270 nM, RXRa partner concentration 90 nM)
Outline: as §1

[9] = system: PPARg:RXRa 30nM:10nM, anti-RXR (NR concentration 30 nM, RXRa partner concentration 10 nM)
Outline: as §1

[10] = system: PPARg:RXRa 90nM:30nM, anti-RXR (NR concentration 90 nM, RXRa partner concentration 30 nM)
Outline: as §1

[11] = system: PPARg:RXRa DBDmut IVT, anti-RXR (DBD mutation: RXRa K156A/R161A, NR concentration 270 nM, RXRa partner concentration 90 nM)
Outline: as §1

[12] = system: PPARg:RXRa IVT, anti-PPARg (NR concentration 270 nM, RXRa partner concentration 90 nM)
Outline: as §1

[13] = system: PPARg DBDmut:RXRa IVT, anti-PPARg (DBD mutation: PPARg1 K132A/R137A, NR concentration 270 nM, RXRa partner concentration 90 nM)
Outline: as §1

[14] = system: PPARg DBDmut IVT, anti-PPARg (DBD mutation: PPARg1 K132A/R137A, NR concentration 270 nM)
Outline: as §1

[15] = system: PPARg homodimer (NR concentration 180 nM)
Outline: as §1

[16] = system: PXR:RXRa (NR concentration 270 nM, RXRa partner concentration 90 nM)
Outline: as §1

[17] = system: PXR homodimer (NR concentration 270 nM)
Outline: as §1

[18] = system: RARa:RXR (NR concentration 270 nM, RXRa partner concentration 90 nM)
Outline: as §1

[19] = system: RARa homodimer (NR concentration 270 nM)
Outline: as §1

[20] = system: RARb:RXRa (NR concentration 270 nM, RXRa partner concentration 90 nM)
Outline: as §1

Row | Sequence | PBM binding z-score [1] | PBM binding z-score [2] | PBM binding z-score [3] | PBM binding z-score [4] | PBM binding z-score [5] | PBM binding z-score [6] | PBM binding z-score [7] | PBM binding z-score [8] | PBM binding z-score [9] | PBM binding z-score [10] | PBM binding z-score [11] | PBM binding z-score [12] | PBM binding z-score [13] | PBM binding z-score [14] | PBM binding z-score [15] | PBM binding z-score [16] | PBM binding z-score [17] | PBM binding z-score [18] | PBM binding z-score [19] | PBM binding z-score [20]
1 | AGAACGAGGGCAATGAGTTGACAGCACGGGTGGC | 0.329 | 0.24 | -0.349 | -0.388 | -0.581 | 1.24 | 1.38 | 0.8 | 0.0302 | 0.423 | 3.68 | 2.54 | 0.168 | 0.4 | -0.106 | 1.19 | 2.68 | 0.713 | -0.225 | 2.12
2 | TCTATTAGTTGGTTAGGGCAACCGAAACAGCGGA | 0.675 | 0.576 | 0.522 | 0.534 | 1.35 | 0.448 | -0.169 | 1.55 | 3.59 | 2.57 | 1.47 | 0.862 | 1.18 | 0.941 | 0.798 | 0.158 | 0.345 | 0.342 | 1.17 | 0.848
3 | CAAACGAGGGCATGAGTTGATAGCAAATGCCGAT | 0.718 | 0.454 | -0.447 | 0.313 | -0.289 | 1.86 | 1.7 | 1.88 | 0.402 | 1.12 | 2.71 | 2.88 | 0.524 | -0.353 | 0.909 | 0.572 | -0.0239 | 0.752 | -0.274 | 2.24
4 | ACAACGAGGGCACGCTGAGTTGATAGCAGAGTAG | 0.762 | 0.503 | -0.519 | 0.00813 | -0.476 | 1.58 | 1.65 | 1.19 | 0.248 | 0.944 | 3.61 | 3.13 | 0.767 | 0.323 | 0.345 | 1.22 | 0.145 | 0.573 | -0.791 | 2.63
5 | ATCGAAAGGTCGAGGTCAGTATAGAGAAAGGGAA | 5.77 | 4.62 | 1.15 | 4.12 | 1.14 | 5.3 | 4.76 | 5.12 | 2.04 | 4.08 | 0.84 | 3.1 | 1.71 | 1.29 | 3.42 | 4.33 | 1.7 | 4.81 | 2.18 | 5.1
6 | CCTAGTGGGCCATTCAGAGGTCATTGATCATATG | 2.85 | 4.29 | 6.62 | 3.77 | 0.202 | 3.98 | 2.23 | 3.11 | 0.966 | 2.3 | 4.41 | 4.44 | 1.45 | 0.315 | 4.35 | 4.94 | 2.6 | 4.89 | 0.902 | 2.98
7 | TCGAGTAGGTTAGGGGCATGCAGAATGGCGTCGA | 0.354 | 0.125 | -0.474 | 0.49 | -0.161 | 1.29 | 0.641 | 1.68 | 0.979 | 1.27 | 1.92 | 1.32 | -0.639 | -1.3 | 0.568 | 0.108 | -0.44 | 0.383 | -0.355 | 1.2
8 | GCGACCGGGGCAAAGCAGGTTACCATAAGGTTGG | 0.264 | 0.812 | -0.366 | 0.0322 | -1.28 | 1.42 | 0.709 | 0.611 | -0.666 | -0.143 | 1.27 | 1.24 | -1.18 | -1.17 | 0.243 | 0.857 | -0.433 | 1.31 | -0.661 | 1.65
9 | CAAACTAGGTCACAGAGGTCACAGTCCGTGCGTA | 6.73 | 6.02 | 6.09 | 5.37 | 1.35 | 6.43 | 10.1 | 8.04 | 6.43 | 8.12 | 8.75 | 9.01 | 2.8 | 2.69 | 5.83 | 6.57 | 9.23 | 7.15 | 2.78 | 5.35
10 | CAAACTAGGTCACCGGAAGGTCAAACTCCGCATG | 6.33 | 6.34 | 6.11 | 5.67 | 1.82 | 6.19 | 9.8 | 7.8 | 6.23 | 7.86 | 8.32 | 8.83 | 5.1 | 4.65 | 8.25 | 6.17 | 2.46 | 7.35 | 2.71 | 5.14
11 | CATACAGGGTCAGTTAGGCCAGAGTAGGGACGGC | 3.37 | 2.29 | -0.0109 | 1.79 | 0.655 | 3.36 | 2.24 | 1.92 | 0.738 | 1.41 | 0.861 | 2.08 | 1 | 0.259 | 2.09 | 1.55 | 0.258 | 2.17 | 0.791 | 3.67
12 | TCTGCTAGGTCAAGGATGGTCAGCTAATCTGCTA | 2.86 | 2.82 | -0.0468 | 1.48 | -0.198 | 3.12 | 2.01 | 3.21 | 2.02 | 2.71 | 4.19 | 4.08 | -0.492 | 0.24 | 0.578 | 1.23 | -0.697 | 2.26 | -0.712 | 3.97
13 | TCTGGTAGATCAACAGGAGGTTAAGAAAGATCGA | 0.3 | 1.04 | 0.187 | 0.782 | -0.582 | 1.24 | -0.00962 | 1.19 | 2.17 | 1.82 | 0.912 | 0.0177 | 0.166 | -0.137 | 0.335 | 0.736 | -0.172 | 1.06 | -0.145 | 0.269
14 | CCTACTGGGCCAAAGGTCACTGATTCCAATGCTC | 4.23 | 4.62 | 2.37 | 4.72 | 0.63 | 6.39 | 12.2 | 10.6 | 10.2 | 11.6 | 5.75 | 7.12 | 0.0303 | -0.418 | 3.54 | 5.27 | 1.1 | 6.62 | 1.82 | 4.56
